Assay outcomes: PubChem BioAssay, National Center for Advancing Translational Sciences (NCATS)
An excerpt weighted towards active compounds, which were near 9% of everything screened.
HPGD block: qHTS Assay for Inhibitors of HPGD (15-Hydroxyprostaglandin Dehydrogenase). Potency, µM, most hits filed as inhibitors. purified HPGD, NADH fluorescence kinetic, PGE2 substrate. 150,000 tested, 4.3% active. 15-hydroxyprostaglandin dehydrogenase [NAD(+)] (Homo sapiens), P15428; active = well fitted inhibition curve with a large enough effect, not every such curve was filed as active; inconclusive = small, poorly fitted or top-dose-only effect, or another doubt; inactive = no such curve, though single readings can be large or run the other way
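20 nM HPGD preincubated 15 min at room temperature with compound in 50 mM Tris-HCl pH 8, 0.01% Tween 20. Started with 1 mM NAD+ and 30 uM prostaglandin E2; NADH fluorescence (360/450 nm) read 5 times over 30-s intervals, last minus first.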
LMNA splice mod: qHTS Assay for Modulators of Lamin A Splicing. HeLa LMNA splicing GFP/RFP minigene ratio, 48 h. Potency, µM (doses to about 46.1 µM), most hits filed as inhibitors. 200,000 tested, 0.01% active; active = well fitted inhibition curve with a large enough effect in the signal ratio, with a control signal flat, not every such curve was filed as active; inconclusive = small, poorly fitted or top-dose-only effect, or effect the other way, or a change in a side signal; the % refers to the signal ratio
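S3 HeLa stable clones carrying a lamin A-EGFP splicing minigene plus DsRed2 were seeded at 600 cells/well in Opti-MEM with 2% FBS, pin-dosed and incubated 48 h at 37°C. Acumen cytometry (488 nm) gave the GFP/RFP total-intensity ratio.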
ALDH1A1 inh: qHTS Assay for Inhibitors of Aldehyde Dehydrogenase 1 (ALDH1A1). Aldehyde dehydrogenase 1A1 (Homo sapiens), P00352. Purified ALDH1A1, NADH fluorescence, propionaldehyde substrate. 220,000 tested, 7.3% active. AID 1030, 2008. Potency, µM (series often up to 75.3 µM), actives largely listed as inhibitors; active = well fitted inhibition curve with a large enough effect, not every such curve was filed as active; inconclusive = small, poorly fitted or top-dose-only effect, or another doubt; inactive = no such curve, though single readings can be large or run the other way
Target sequence (P00352 whole entry, looked up): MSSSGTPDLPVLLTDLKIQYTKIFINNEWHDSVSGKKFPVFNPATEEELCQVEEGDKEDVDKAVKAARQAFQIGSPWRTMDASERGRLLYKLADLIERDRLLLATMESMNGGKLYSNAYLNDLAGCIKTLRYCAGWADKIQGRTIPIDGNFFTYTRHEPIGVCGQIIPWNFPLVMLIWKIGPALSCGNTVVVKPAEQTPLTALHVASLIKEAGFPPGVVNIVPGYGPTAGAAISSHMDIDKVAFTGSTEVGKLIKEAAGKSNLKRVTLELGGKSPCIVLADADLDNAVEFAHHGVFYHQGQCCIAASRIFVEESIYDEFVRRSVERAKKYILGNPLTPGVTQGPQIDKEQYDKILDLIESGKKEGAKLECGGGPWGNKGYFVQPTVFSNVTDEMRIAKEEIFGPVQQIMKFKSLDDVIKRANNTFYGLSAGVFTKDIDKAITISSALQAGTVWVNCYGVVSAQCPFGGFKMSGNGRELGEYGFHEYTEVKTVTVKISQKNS
HTT aggregate: qHTS Multiplex Assay to Identify Dual Action Probes in a Cell Model of Huntington: Aggregate Formation (GFP); PC12 HttQ103-GFP aggregates, Acumen cytometry, 40 h; Potency, µM (top dose mostly 46.1 µM), most hits filed as inhibitors; 220,000 tested, 1.1% active; AID 1688, 2009; also: nearly all actives have a fitted effect of over 60% in size
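PC12/HTTQ103-GFP, ecdysone-inducible; teb 100 nM; cpd qHTS titration; GFP aggregates read on laser cytometer, Ex 488/Em 500-530 nm.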
HTT cytoprotect: qHTS Multiplex Assay to Identify Dual Action Probes in a Cell Model of Huntington: Cytoprotection (ATP); 230,000 tested, 0.14% active; PC12 HTT-Q103 induced, cytoprotection, ATP luminescence, 40 h; Potency, µM (highest dose often 56.4 µM), usual class: activators; AID 1471, 2008; also: nearly all actives have a fitted effect of over 45% in size
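Readout: ATPlite luminescence (ATP level). Model: stable PC12, inducible Htt exon1 Q103-GFP. Inducer: tebufenozide, 100 nM final. Compounds: dose series. No G418 in medium.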
KinaseGlo FLuc: Counterscreen for Luciferase (Kinase-Glo TM) Inhibition; Luciferin 4-monooxygenase (Photuris pensylvanica), Q27757; Kinase-Glo luciferase, ATP luminescence, 8 min; Potency, µM (titrated, usually from 38.3 µM), hits mostly inhibitors; 200,000 tested, 0.28% active; AID 1379, 2008; also: nearly all actives have a fitted effect of over 60% in size
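Substrate mix (final 50 mM imidazole pH 7.2, 50 mM KCl, 7 mM MgCl2, 10 uM ATP, 0.01% Tween 20, 0.05% BSA) plus pin-tool compound, then Kinase-Glo detection mix; 8 min ambient, luminescence read.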
Of the large screens only hits and unclear results are named; the others gave an inactive call. Unless noted, calls follow the shape of the dose curve; as a rule, active = well fitted curve in the direction sought with a large enough effect; inconclusive = small, poorly fitted or top-dose-only effect, or another doubt; inactive = no such curve, though single readings can be large; an effect the other way counts as inactive or inconclusive.

O=S(=O)(c1ccccc1)N1CCC(n2nnc3cc(F)ccc32)CC1	none
O=C1CS/C(=C/C(=O)c2ccccc2)N1	HPGD block 20µM
Cc1cc2occ(CC(=O)NC3CCCc4ccccc43)c2cc1C (configuration not stated)	ALDH1A1 inh 2.2µM
CCN1CCCc2cc(CN(CCN3CCOCC3)C(=S)Nc3cccc(C)c3)ccc21	ALDH1A1 inh 7.9µM (no result: HPGD block)
O=C(O)CCCN=Cc1c(O)c2ccccc2oc1=O	ALDH1A1 inh inconclusive (no result: HPGD block, LMNA splice mod)
CCOc1ccc(-c2nc(S(=O)(=O)c3ccccc3)c(N3CCOCC3)o2)cc1	LMNA splice mod inconclusive (no result: HPGD block)
CCOc1ccc(C(=O)NCCc2ccc3c(c2)OCCO3)cc1	HTT aggregate 5µM (no result: HPGD block, LMNA splice mod, HTT cytoprotect)
CC(Sc1nnc(-c2ccc(O)cc2)o1)C(=O)Nc1cccc2ccccc12 (configuration not stated)	none
CC(C)(C)OC(=O)N[C@@H](Cc1ccccc1)c1nnc(S(=O)(=O)Cc2ccccc2)o1	HPGD block 3.5µM, LMNA splice mod inconclusive, ALDH1A1 inh inconclusive, HTT aggregate inconclusive
Cc1cc(/C=N/n2c(COc3ccccc3)nc3ccccc3c2=O)c(O)c([N+](=O)[O-])c1	HPGD block inconclusive, LMNA splice mod inconclusive, HTT aggregate 10µM
COc1cc(N=c2ssnc2Cl)cc(OC)c1	HPGD block 0.63µM, ALDH1A1 inh 0.32µM, HTT aggregate 10µM
Nc1c(C(=O)NCC2CCCO2)sc(=S)n1-c1ccccc1 (configuration not stated)	HPGD block 25µM, ALDH1A1 inh 14µM
COc1cccc(CC2(CO)CCCN(Cc3ccc(-c4ccco4)cc3)C2)c1 (configuration not stated)	ALDH1A1 inh 11.2µM (no result: HPGD block, LMNA splice mod, KinaseGlo FLuc)
COc1ccc(C(=O)CSc2nnc(CNc3ccc(C)cc3C)n2Cc2ccco2)cc1	HPGD block inconclusive, LMNA splice mod inconclusive, ALDH1A1 inh 7.08µM
O=C(NNC(=O)c1ccc([N+](=O)[O-])cc1)c1ccncc1	none
Cn1nnnc1SCc1ccc(C(=O)Nc2ccccc2F)cc1	HPGD block 16µM, ALDH1A1 inh inconclusive, HTT aggregate inconclusive
NC(=O)COC(=O)c1cc([N+](=O)[O-])ccc1NCCO	ALDH1A1 inh 20µM (no result: HPGD block, LMNA splice mod, KinaseGlo FLuc)
COc1ccc(OCC(=O)Sc2ccc(C)cc2)cc1	HPGD block 14.1µM, ALDH1A1 inh inconclusive
CC(C)(C)n1nnnc1C(c1cccs1)N(Cc1ccccc1)Cc1cccnc1 (configuration not stated)	LMNA splice mod inconclusive
CC1=CS(=O)(=O)CC1Sc1ncn[nH]1 (configuration not stated)	none
C/C(=N/NC(=O)Cn1nc2ccccc2n1)c1ccc(F)cc1	none
CCOC(=O)C1CCN(C(=O)c2sc3nc(-c4ccccc4)cn3c2C)CC1	none
O=C(CSc1nc2ccccc2s1)N1CCOCC1	ALDH1A1 inh inconclusive
CC(=O)Oc1ccc2c(C)cc(=O)[nH]c2c1	none
Cc1ccc(S(=O)(=O)Oc2ccccc2/C=N/Nc2ccc(C(=O)O)cc2)cc1	none (no result: HPGD block, LMNA splice mod, ALDH1A1 inh, KinaseGlo FLuc)
Cc1cc2c(C)nc(Cc3ccccc3)nc2o1	ALDH1A1 inh 8.9µM
Cc1ccccc1NC(=O)c1cn(-c2ccccc2)nc1-c1ccccc1	LMNA splice mod inconclusive
COc1cc(C2/C(=C(/O)c3ccc(OCC(C)C)cc3)C(=O)C(=O)N2CCN(C)C)ccc1O (configuration not stated)	none
COc1ccc(Cc2nnc(NS(=O)(=O)c3ccccc3)s2)cc1	ALDH1A1 inh inconclusive (no result: HPGD block)
O=C(CC1(O)C(=O)Nc2ccccc21)c1cccc(Br)c1 (configuration not stated)	none (no result: HTT cytoprotect)
O=c1[nH]nnc2sc3c(c12)CCCC3	ALDH1A1 inh inconclusive, HTT aggregate 11.2µM
Cc1cccc(-n2c(CNC(=O)c3ccc(S(=O)(=O)N(C)C)cc3)nnc2SCC(=O)Nc2ccc(F)cc2)c1	ALDH1A1 inh 0.447µM
COc1ccc(NC(=O)CSc2nc3sc(C)c(C)c3c(=O)n2Cc2ccco2)cc1	none
CCN(CC)c1ccc(/C=C(\C#N)C(=O)NCc2ccco2)cc1	ALDH1A1 inh 32µM
O=C(c1cc2ncc(CCCl)cn2n1)N1CCCCCC1	HPGD block 1µM, ALDH1A1 inh inconclusive (no result: HTT cytoprotect)
CC(C)c1ccc2c(c1)[C@H]1OCC[C@H]1[C@@H](c1cccs1)N2	HPGD block 7.94µM, LMNA splice mod inconclusive (no result: HTT cytoprotect)
